Experimental data as given in PubChem BioAssay (NCI).
About 83,000 compounds went through this panel and 20% of them were active in at least one assay; those are over-represented in the sample as a whole.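 In brief: 96-well plates, 48 h treatment, single concentration, percent growth endpoint.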 A number with no mark means an inactive call. The source made the active and inactive calls. Rule for the calls: active = growth percent below 10; inactive = the rest.

What follows are molecules tested on U251 CNS (assay: NCI-60 one-dose screen, 48 h (100 = growth as untreated, 0 = no growth, -100 = all killed)). Details: 10 µM unless noted.

Row | Compound | growth
1 | CCOC(=O)c1c(NC(=O)c2ccccc2)sc2c3c(ccc12)OCN(C)C3 | -13% (active)
2 | COc1ccc(NC(=O)c2ccc(Nc3ncnc4c3cnn4-c3cccc(F)c3)cc2)cc1 | 103%
3 | COC(=O)c1c(C)nc(C)c2c1C(=O)C=C(NCc1ccccc1)C2=O | 99%
4 | CS(=O)(=O)Nc1cc(-c2ccc3ncnc(Nc4ccc5c(cnn5Cc5ccncc5)c4)c3c2)cnc1Cl | 52.7%
5 | S=c1ccnc[nH]1 | 102%
6 | Cc1ccc(S(=O)(=O)c2nc(-c3ccccc3)oc2SCC(N)=O)cc1 | 105%
7 | CN(C)Cc1ccc(NC(=O)c2cncc(C#Cc3cnc(N)c4ncccc34)c2)cc1C(F)(F)F | -57.5% (active)
8 | COc1cc(/C=C/c2cn[nH]c2-c2ccc(C)cc2)cc(OC)c1OC | 22.6%
9 | CCOC(=O)C(CCN(C)C)c1ccccc1 (centres undefined) | 103%
10 | O=C(/C=C/c1ccccc1)N(C1CCCCC1)C1CCCCC1 | 84.3%
11 | CC1(C)CC[C@]23CC[C@]4(C)[C@H](CC[C@@H]5[C@@]6(C)CCNCC(C)(C)[C@@H]6CC[C@]54C)[C@H]2[C@H]1OC3 | 70%
12 | Cc1nc2sc(C(=O)Nc3cccc4ccccc34)c(N)c2cc1C(=O)c1ccccc1 | 22.8%
13 | Cc1ccc(O)c(NC(=O)c2cccc(Nc3ccnc(C(F)(F)F)c3)c2)c1 | 83.6%
14 | N#CSc1c[nH]c2ccc(/C=C/C(=O)/C=C(O)/C=C/c3ccc4[nH]cc(SC#N)c4c3)cc12 | 7.38% (active)
